AmpC detergent: blocks E. coli AmpC beta-lactamase in detergent assay. P00811. AmpC hydrolysis of nitrocefin, absorbance 480 nm, 0.01% Triton. Potency, µM (doses to about 114 µM), for the others: top-dose activity change, negative = inhibition, most hits filed as inhibitors. 370,000 compounds, 0.041% hits;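 note: 0% = no-compound wells and -100% = no-enzyme wells; nearly all actives have a fitted effect of over 25% in size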
Target sequence (P00811 whole entry, looked up): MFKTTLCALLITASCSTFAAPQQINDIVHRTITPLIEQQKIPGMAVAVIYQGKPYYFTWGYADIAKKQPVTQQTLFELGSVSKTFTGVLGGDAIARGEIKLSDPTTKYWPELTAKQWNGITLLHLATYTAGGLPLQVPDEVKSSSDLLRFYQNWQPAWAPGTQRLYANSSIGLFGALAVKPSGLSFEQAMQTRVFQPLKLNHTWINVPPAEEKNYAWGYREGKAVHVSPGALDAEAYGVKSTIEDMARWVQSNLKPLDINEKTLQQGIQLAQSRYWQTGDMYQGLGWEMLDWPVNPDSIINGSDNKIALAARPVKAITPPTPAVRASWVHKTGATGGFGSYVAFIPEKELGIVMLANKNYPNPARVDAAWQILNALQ
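20 mM phosphate pH 7.0 + 0.01% (detergent screen) or 0.0001% Triton X-100; 5.3 nM AmpC reagent; cpd preinc 15 min RT; nitrocefin (800 uM stock) to start; A480 q20 s × 4 min; Activity was normalised to no-enzyme and no-compound control wells.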
Sm TGR block: blocks Schistosoma mansoni thioredoxin glutathione reductase; Q962Y6; purified TGR, DTNB reduction, TNB absorbance 405 nm; Potency, µM (highest dose often 114 µM), for inactives: at the top dose activity change, negative = inhibition, most hits filed as inhibitors; 360,000 compounds, 3% hits; AID 485364; note: nearly all actives have a fitted effect of over 60% in size
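Kinetic colorimetric format: TGR-catalysed, NADPH-driven DTNB reduction monitored via TNB absorbance. Enzyme dispensed at 20 nM; compound exposure 15 min at room temperature before reaction start.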
AmpC no deterg: inhibitors of E. coli AmpC beta-lactamase without detergent; AmpC nitrocefin hydrolysis, absorbance 480 nm, 0.0001% Triton; Potency, µM (doses to about 57.1 µM), for inactives: top-dose activity change, negative = inhibition, usual class: inhibitors; P00811; 330,000 compounds, 0.52% hits;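 note: plate controls were no compound for no effect and no enzyme for full effect; nearly all actives have a fitted effect of over 20% in size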
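20 mM phosphate pH 7.0 + 0.01% (detergent screen) or 0.0001% Triton X-100; 5.3 nM AmpC reagent; cpd preinc 15 min RT; nitrocefin (800 uM stock) to start; A480 q20 s × 4 min; Activity was normalised to no-enzyme and no-compound control wells.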
* hit, by the source's call; ? = inconclusive; · = no result shown. An excerpt weighted towards active compounds, which were near 3.3% of everything screened. Calls come from the whole dose curve; as a rule, active = well fitted curve in the direction sought with a large enough effect; inconclusive = small, poorly fitted or top-dose-only effect, or another doubt; inactive = no such curve, though single readings can be large; an effect the other way counts as inactive or inconclusive. Unless noted, % is set by controls: 0 for no effect and ±100 for the full control effect; potency is the fitted concentration of half-maximal effect.

SMILES	AmpC detergent	Sm TGR block	AmpC no deterg
Cc1cccc(CCNC(=O)CCc2c(C)nc3c(c(C)nn3-c3ccccc3)c2C)c1	22%	-3%	·
COc1ccc2c(CC(=O)OCC(=O)Nc3ccc(S(N)(=O)=O)cc3)coc2c1	-8%	-10%	10µM*
CC(C)Oc1cccc(C(=O)NC(=S)Nc2ccc(N3CCN(C)CC3)cc2)c1	5%	45µM*	103%
Cc1oc(-c2cccc(Cl)c2)nc1CS(=O)(=O)CC(=O)NC1CC1	4%	40µM*	25%
COc1ccc(Cl)cc1NC(=O)Cn1c2ncccc2c(=O)n1-c1ccc(C)c(C)c1	2%	-3%	·
N#CC1=C(N)Oc2c(c(=O)oc3ccccc23)C1c1cccnc1 (stereo not drawn)	-17%	0%	-15%
C=CCNC(=S)Nc1ccc(OC(=O)Nc2ccc(Cl)c(Cl)c2)cc1	-4%	35µM*	-51%
COc1ccc(-c2nc3sc(CCNC(=O)c4ccc(C(C)(C)C)cc4)c(C)n3n2)cc1	1%	4%	·
CCC(C)NC(=O)C1CCC(CNS(=O)(=O)c2ccc(Cl)cc2)CC1 (stereo not drawn)	7%	4%	·
C=CCNC(=O)c1ccc(C2SCC(=O)N2Cc2ccco2)cc1 (stereo not drawn)	10%	28µM*	-38%
O=C(NC(=S)Nc1ccc(S(=O)(=O)Nc2nccs2)cc1)c1ccc(F)c(F)c1	0%	?	-26%
COc1ccc(C(=O)Nc2ccc(Cl)cc2C(=O)NCc2ccco2)cc1OC	-3%	-24%	41%
COc1cc2c(cc1OC)C(COc1ccc3c(C)cc(=O)oc3c1)N(C(=O)c1ccccc1F)CC2 (stereo not drawn)	4%	1%	·
Cc1ccc(-n2c(C)cc(/C=C3\SC(=O)NC3=O)c2C)cc1	2%	10%	-38%
Cc1ccc(CS(=O)(=O)CCC(=O)N2CCC3(CC2)OCCO3)cc1	?	-28%	3%
N#CC(C#N)=Cc1cc2ccccc2nc1N1CCOCC1	?	7.1µM*	-11%
Cc1cc(C)c2c(=O)c3c(oc2c1)C(=O)N(CCCOC(C)C)C3c1ccccc1F (stereo not drawn)	-6%	-3%	·
Cc1cccc(S(=O)(=O)NNC(=O)c2cc(-c3ccc(F)cc3)nc3ccccc23)c1	-11%	0%	-42%
Cc1cccc(N2CCN(C(=O)C3CCCN(S(=O)(=O)c4ccc(Br)s4)C3)CC2)c1C (stereo not drawn)	11%	5%	·
Cc1ccc(N/N=C(\Cc2nc3ccccc3[nH]2)c2ccccc2)cc1	-8%	40µM*	-28%
CCc1cccc(NC(=O)CC(c2ccc(OC)cc2)N2Cc3ccccc3C2=O)c1 (stereo not drawn)	25%	6%	·
Cc1ccc(-n2ncc(C(=O)NCCc3c[nH]c4ccccc34)c2C2CCN(C(=O)OC(C)(C)C)CC2)cc1C	0%	-17%	·
Cc1ccccc1C(=O)Nc1c(C)nc(Nc2ccccc2)nc1Nc1ccccc1	18%	-1%	·
CCC1CN(C(=O)Nc2cccc3c2CCCC3)c2cc(C)ccc2O1 (stereo not drawn)	11%	9%	·
COc1ccc(-c2nc3sc(CCNC(=O)C(=O)Nc4ccccc4C#N)c(C)n3n2)cc1	1%	15%	·
SMILES	AmpC detergent	Sm TGR block	AmpC no deterg
COc1ccc(Cl)cc1NS(=O)(=O)c1cccc(C(=O)NCC(c2ccco2)N2CCCC2)c1 (stereo not drawn)	-3%	-20%	106%
CC1=NN(Cc2ccccc2)C(=O)C1C(c1ccc(Cl)cc1)C(C#N)C#N (stereo not drawn)	?	14µM*	-32%
COC(=O)c1scc(-c2ccc(C)cc2)c1S(=O)(=O)Nc1cc(C)c(Cl)cc1OC	2%	1%	·
CCCc1cc(=O)oc2cc(OCC(=O)Nc3ccc(S(N)(=O)=O)cc3)ccc12	56µM*	-15%	28µM*
CCC(=O)N1CCC2(CC1)Oc1ccc(Cl)cc1C(=O)C21CC(c2ccccc2)=NO1 (stereo not drawn)	1%	-24%	150%
CCOC(=O)CN1C(=O)c2ccccc2C1=O	2%	4%	-14%
CCOC(=O)/C(=N/Nc1ccccc1OC)N1CCCc2ccccc21	4%	40µM*	-14%
COc1cc(/C=C2\N=C(c3c(-c4ccccc4)noc3C)OC2=O)ccc1OC(C)=O	12%	-6%	3%
Cc1ccc(-n2nnnc2CNC(=O)c2ccccc2F)cc1C	18%	3%	·
NC(=O)CC1(CC(=O)O)CCCCC1	71µM*	-32%	-31%
COc1cc(CN(C(=O)Nc2cccc(Cl)c2)c2ccccn2)cc(OC)c1OC	0%	7%	·
O=C(NC(=S)Nc1ccc(S(=O)(=O)Nc2nccs2)cc1)c1cccnc1	-5%	13µM*	-28%
Cc1[nH]c(SCC(=O)Nc2cc(S(C)(=O)=O)ccc2Cl)nc1Cc1ccccc1	3%	3.5µM*	-10%
Cn1c(=O)c([N+](=O)[O-])c(-n2cnc3ccccc32)c2ccccc21	-8%	16µM*	-16%
CCOC(=O)C1=C(C)NC(SCC(=O)Nc2cc(C)on2)=C(C#N)C1c1cccs1 (stereo not drawn)	4%	-6%	3%
CCOC(=O)N1CCN(Cc2nc3ccc([N+](=O)[O-])cc3c(=O)n2-c2ccc(OC)cc2OC)CC1	-12%	40µM*	92%

High-throughput results: PubChem, National Center for Advancing Translational Sciences (NCATS)
